Some test systems named below: SR leukemia; RPMI-8226 leukemia; OVCAR-8 ovarian; OVCAR-5 ovarian; OVCAR-4 ovarian; SK-OV-3 ovarian; IGROV1 ovarian; HS 578T breast; NCI/ADR-RES ovarian; T-47D breast; BT-549 breast; MDA-MB-435 melanoma; SW-620 colon; MCF7 breast; HCT-116 colon; HCC-2998 colon; KM12 colon.
Assay in all cases: NCI-60 one-dose screen, 48 h (100 = growth as untreated, 0 = no growth, -100 = all killed)
Settings in all cases: 10 µM unless noted

Each structure is given as a SMILES string. This is part of a sample that, as a whole, favours compounds with a hit. Of some 83,000 tested, about 20% had one in any assay.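 Note: values are percent growth. 100 is the growth of untreated cells, values between 100 and 0 indicate rising inhibition; between -100 and 0 indicates cell death.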 Unmarked numbers belong to inactive results. Calls of active or inactive are those of the source. Rule for the calls: active = growth percent below 10; inactive = the rest.

In the case of `COc1ccc([C@@H]2[C@@H](O)C(=O)N2c2cc(OC)c(OC)c(OC)c2)cc1F`, the growth with SR leukemia is 8.72% (active); with RPMI-8226 leukemia, 21.5%; in the assay on OVCAR-8 ovarian, -5.69% (active); in the assay with OVCAR-5 ovarian, 31.5%; in the assay on OVCAR-4 ovarian it was 63.2%; in the assay on SK-OV-3 ovarian, 28.3%. Also, the growth in the assay with IGROV1 ovarian was 18.9%; with HS 578T breast, -2.79% (active); with NCI/ADR-RES ovarian it was -6.67% (active); in the assay on T-47D breast it was 68%; with BT-549 breast it was -18.5% (active); in the assay on MDA-MB-435 melanoma, -12% (active). In addition, the growth in the assay with SW-620 colon was 22.5%; with MCF7 breast it was 9.59% (active); with HCT-116 colon, 2.32% (active); with HCC-2998 colon, 5.15% (active); in the assay on KM12 colon, 6.09% (active).
With `Cc1ccc(C2=Nn3c(nnc3-c3ccccc3)SC2)cc1`, the growth was 14% in the assay with SR leukemia; 23.1% in the assay with RPMI-8226 leukemia; 25.9% in the assay with OVCAR-8 ovarian; 62.9% in the assay on OVCAR-5 ovarian; 67.3% in the assay with OVCAR-4 ovarian; 24.7% in the assay with SK-OV-3 ovarian. Also, the growth in the assay with IGROV1 ovarian was 49.5%; in the assay with HS 578T breast, 19.6%; in the assay with NCI/ADR-RES ovarian it was 14.1%; in the assay on T-47D breast, 29.2%; in the assay with BT-549 breast, 22.5%; in the assay on MDA-MB-435 melanoma it was -22.2% (active). Further, the growth is 16.4% in the assay on MCF7 breast, 17.7% with HCT-116 colon, 39.9% in the assay with HCC-2998 colon and 36.4% with KM12 colon.
Take `Cc1cc(C)cc(C(=O)Nc2cccc(C#Cc3cccc4[nH]nc(N)c34)c2)c1`: the growth in the assay on SR leukemia was 4.43% (active); in the assay on RPMI-8226 leukemia, 47.4%; in the assay with OVCAR-8 ovarian, 53.3%; with OVCAR-5 ovarian, 73.9%; in the assay with OVCAR-4 ovarian, 80.7%; in the assay on SK-OV-3 ovarian, 95.7%. Besides, the growth with IGROV1 ovarian is 64.6%; in the assay on HS 578T breast it was 75.7%; with NCI/ADR-RES ovarian, 59.8%; in the assay on T-47D breast, 39.4%; in the assay on BT-549 breast it was 115%; with MDA-MB-435 melanoma it was 2.35% (active). Moreover, the growth in the assay with SW-620 colon is 38.6%; with MCF7 breast, 38.1%; in the assay on HCT-116 colon it was 43.2%; in the assay with HCC-2998 colon it was 57.7%; in the assay with KM12 colon, 12.6%.
